{"source": "paper PMC4552634", "about": "“A New Set of Chemical Starting Points with Plasmodium falciparum Transmission-Blocking Potential for Antimalarial Drug Discovery” (PLoS ONE, 2015)", "note": "About 3,200 (25%) of roughly 13,000 compounds showed an effect of 50% or more. Some of the results follow.", "data": [{"tested_on": "P. falciparum stage V gametocytes", "parameters": "BacTiter-Glo ATP luminescence viability of purified stage V gametocytes in 384-well plates, per cent inhibition versus DMSO", "settings": "48 h, 5 µM; inhibitor", "units": {"% Inhibition": "%"}, "values": [{"smiles": "COc1cc2nc(Nc3ccc4c(c3)OCCO4)nc(N)c2cc1OC.Cl", "note": "[TCMDC-131882]", "% Inhibition": -45.81}, {"smiles": "O=C(Nc1ccc(-c2nc3ccccc3[nH]2)cc1)c1ccc(S(=O)(=O)N2CCCCCC2)cc1", "note": "[TCMDC-125712]", "% Inhibition": -20.46}, {"smiles": "CN1CCN(c2cc3c(cc2Cl)CCN3C(=O)Cc2ccc(Cl)c(NC(=O)Nc3cccc(C#N)c3)c2)CC1", "note": "[TCMDC-139474]", "% Inhibition": 3.911}, {"smiles": "CN1CCN(CC(=O)Nc2cccc(-c3cccc(-c4nc5ccc(C(F)(F)F)cc5[nH]4)c3)c2)CC1", "note": "[TCMDC-136980]", "% Inhibition": 78.77}, {"smiles": "COC(=O)Nc1cc(C(F)(F)F)ccc1N1CCC(CNS(=O)(=O)c2ccc(OC)cc2)CC1", "note": "[TCMDC-134157]", "% Inhibition": 29.26}, {"smiles": "O=S(=O)(NC1CCN(c2ccnc3cc(Cl)ccc23)C1)c1ccc(C(F)(F)F)cc1", "note": "(stereo not drawn) [TCMDC-133662]", "% Inhibition": -7.86}, {"smiles": "CN(c1ncc(-c2cccc(CNCc3ccccc3O)c2)cn1)C1CCCCC1", "note": "[TCMDC-133137]", "% Inhibition": -20.17}, {"smiles": "CC(C)(C)c1ccc2nc(-c3ccc(/C=C/C(=O)NC4CCN(Cc5ccccc5)CC4)cc3)[nH]c2c1", "note": "[TCMDC-140456]", "% Inhibition": 48.62}, {"smiles": "O=C(Nc1ccc2c(c1)OCO2)NC1CCN(c2ccnc(Nc3ccc(F)cc3)n2)C1", "note": "(stereo not drawn) [TCMDC-133605]", "% Inhibition": -89.44}, {"smiles": "COc1c(CN2CCCC2)cccc1-c1cc2c(-c3ccc(C(=O)O)c(C(C)C)c3)ccnc2[nH]1", "note": "[TCMDC-135050]", "% Inhibition": 69.12}, {"smiles": "CC1(C)N=C(NC(=O)c2cc([N+](=O)[O-])cc([N+](=O)[O-])c2)N=C(N)N1OCc1cccc2ccccc12", "note": "[TCMDC-131584]", "% Inhibition": -17.03}, {"smiles": "COc1ccc2nccc([C@@H](O)CN3CCC(NCCOc4cccc(F)c4F)CC3)c2c1", "note": "[TCMDC-140644]", "% Inhibition": 24.45}, {"smiles": "COc1ccc(-c2cccc(NC(=O)c3cccc(C#N)c3)c2)cc1CNC(C)C", "note": "[TCMDC-132622]", "% Inhibition": 84.95}, {"smiles": "Fc1ccc2nc(-c3ccc(-c4ccc(CNCCc5cccnc5)cc4)s3)[nH]c2c1", "note": "[TCMDC-132875]", "% Inhibition": -31.32}, {"smiles": "CC1CCCCN1S(=O)(=O)c1ccc(NC(=O)c2cc(-c3ccccc3O)n[nH]2)cc1", "note": "(stereo not drawn) [TCMDC-125855]", "% Inhibition": -44.79}, {"smiles": "Cc1nc(-c2ccc(-c3ccc(C(=O)Nc4ccc(I)c(OCC5CCCN5C)c4)cc3)c(C)c2)no1", "note": "(stereo not drawn) [TCMDC-139110]", "% Inhibition": -18.97}, {"smiles": "O=C(c1cccs1)N1N=C(c2cccs2)CC1c1cccc([N+](=O)[O-])c1", "note": "(stereo not drawn) [TCMDC-123688]", "% Inhibition": 10.72}, {"smiles": "c1ccc(CN2CCC(NCc3ccccc3-c3ccc(CNC4CCCC4)cc3)CC2)cc1", "note": "[TCMDC-140473]", "% Inhibition": 106.4}, {"smiles": "O=C(C=Cc1ccc(-c2nc3ccccc3[nH]2)cc1)NC1CCN(Cc2ccccc2)CC1", "note": "[TCMDC-140400]", "% Inhibition": -89.03}, {"smiles": "COc1cccc(C(=O)C2CC2CN(C)CCC(O)c2ccc(Cl)c(Cl)c2)c1", "note": "(stereo not drawn) [TCMDC-136793]", "% Inhibition": 24.64}, {"smiles": "O=C(NCc1cccc2ccccc12)c1ccc(CNC2CCN(Cc3ccccc3)CC2)cc1", "note": "[TCMDC-140789]", "% Inhibition": -3.964}, {"smiles": "Cc1cc2c(NC(=O)NC3CCN(CCc4ccccc4Cl)CC3)cccc2cn1", "note": "[TCMDC-141800]", "% Inhibition": -1.237}, {"smiles": "Oc1cc2ccccc2cc1CNC1CCCCC1", "note": "[TCMDC-131977]", "% Inhibition": -28.97}, {"smiles": "Cc1nc(N)nc(N)c1OCc1cccc2c1ccc1ccccc12", "note": "[TCMDC-131344]", "% Inhibition": 22.54}, {"smiles": "COC(=O)C(Cc1ccccc1)NC(=O)NC1CCN(c2ccnc(Nc3ccc(F)cc3)n2)C1", "note": "(stereo not drawn) [TCMDC-133597]", "% Inhibition": 34.56}, {"smiles": "CN1CCCN(Cc2ccc(-c3cccc(NC(=O)c4ccc(C#N)cc4)c3)cc2)CC1", "note": "[TCMDC-132637]", "% Inhibition": 9.146}, {"smiles": "O=C(NCCCCN1CCC(c2ccc3c(c2OCc2ccccn2)CCCC3)CC1)c1ccc(NC(=O)c2ccc(Cl)cc2)cc1", "note": "[TCMDC-138720]", "% Inhibition": 101.6}, {"smiles": "CCC(Cc1ccccc1)c1cc(O)c(Cc2ccc(-c3ccccc3)cc2)c(=O)o1", "note": "(stereo not drawn) [TCMDC-140730]", "% Inhibition": -3.123}, {"smiles": "COc1ccc2c(NN=Cc3cccc(Cl)c3)cc(C)nc2c1", "note": "[TCMDC-142080]", "% Inhibition": 55.62}, {"smiles": "COc1ccc(C(=O)CCC(=O)N(CCC2CCCN2C)Cc2ccc(-c3ccc(CNCCc4ccc(S(C)(=O)=O)cc4)cn3)cc2)cc1F", "note": "(stereo not drawn) [TCMDC-141513]", "% Inhibition": -2.666}, {"smiles": "CCN(CC)S(=O)(=O)c1ccc(Cl)c(C(=O)Nc2ccc3nc(C)sc3c2)c1", "note": "[TCMDC-124376]", "% Inhibition": 33.54}, {"smiles": "COc1cc(C(=O)N2CCN(C(C)C)CC2)ccc1CN(C)CCCCN1CCN(c2cccc(Cl)c2Cl)CC1", "note": "[TCMDC-136506]", "% Inhibition": 104.3}, {"smiles": "CC(Cc1ccc(C(=O)OCCOC(=O)c2ccc(CC(C)NCC(O)c3cccc(C(F)(F)F)c3)cc2)cc1)NCC(O)c1cccc(C(F)(F)F)c1", "note": "(stereo not drawn) [TCMDC-131544]", "% Inhibition": 75.47}, {"smiles": "O=C(/C=C/c1ccc(Cl)c(Cl)c1)N1CCC(NCc2ccc3[nH]ccc3c2)CC1", "note": "[TCMDC-134198]", "% Inhibition": 36.44}, {"smiles": "O=S(=O)(c1ccc(OCc2ccc(Cl)cc2)cc1)c1cc2c(c(-c3ccc(F)cc3)c1)CCN(CC1CC1)CC2", "note": "[TCMDC-135736]", "% Inhibition": 93.21}, {"smiles": "O=C(NCCCc1ccccc1)c1csc(C2CCCN(C(=O)c3ccc(O)c(-c4ccccc4)c3)C2)n1", "note": "(stereo not drawn) [TCMDC-140153]", "% Inhibition": -2.163}, {"smiles": "c1cc(CN2CCN(CCN3CCOCC3)CC2)cc(-c2cccc(-c3nc4ccccc4[nH]3)c2)c1", "note": "[TCMDC-133922]", "% Inhibition": -15.36}, {"smiles": "COc1cccc(-c2ccc3ccnc(N)c3c2)c1", "note": "[TCMDC-133361]", "% Inhibition": 60.33}, {"smiles": "O=C(Nc1ccsc1)Nc1cccc(-c2cccc(-c3nc4ccccc4[nH]3)c2)c1", "note": "[TCMDC-133212]", "% Inhibition": -2.113}, {"smiles": "Nc1ncc(-c2ccsc2)c2ccc(-c3cc(NCc4ccccc4)ncn3)cc12", "note": "[TCMDC-135660]", "% Inhibition": 18.52}, {"smiles": "NC(=O)C1CCN(Cc2ccc(-c3ccc(-c4nc5cc(C(F)(F)F)ccc5[nH]4)s3)cc2)CC1.O=C(O)C(F)(F)F", "note": "[TCMDC-132687]", "% Inhibition": -37.37}, {"smiles": "OC1(C(F)(F)F)CC(c2ccccc2)=NN1c1nncc(-c2ccccc2)n1", "note": "(stereo not drawn) [TCMDC-123864]", "% Inhibition": 70.72}, {"smiles": "O=C(Nc1ccc(OC2CCN(Cc3ccccc3)C2)c(Cl)c1)c1cccs1", "note": "(stereo not drawn) [TCMDC-133970]", "% Inhibition": 30.53}, {"smiles": "COc1ccc(Cl)cc1N1CCN(CCCNC(=O)c2ccc(-c3nc4cc5ccccc5cc4[nH]3)c(F)c2)CC1", "note": "[TCMDC-140099]", "% Inhibition": 14.17}, {"smiles": "CCCOc1cc(NC(=O)Nc2ccnc3ccccc23)cc(OCCC)c1", "note": "[TCMDC-139491]", "% Inhibition": 3.955}, {"smiles": "Fc1cccc(COc2ccc(Nc3ncnc4sc(C#CC5CCCCN5)cc34)cc2Cl)c1", "note": "(stereo not drawn) [TCMDC-138878]", "% Inhibition": 40.6}, {"smiles": "O=C(Nc1cc(Cl)cc(Cl)c1)c1cnn(-c2ccc(F)cc2)c1C1CCNCC1", "note": "[TCMDC-124410]", "% Inhibition": 50.02}, {"smiles": "CC(=O)Nc1ccc(C(=O)Nc2cccc(-c3csc(-c4nc5ccccc5[nH]4)c3)c2)cn1", "note": "[TCMDC-132405]", "% Inhibition": 77.44}, {"smiles": "CCc1cccc(OCCCON2C(N)=NC(N)=NC2(C)C)c1", "note": "[TCMDC-131306]", "% Inhibition": 2.586}, {"smiles": "COc1cc2c(cc1COc1ccccc1)CCN1Cc3cc(OC)c(OC)cc3CC21", "note": "(stereo not drawn) [TCMDC-141984]", "% Inhibition": -4.56}, {"smiles": "OCC1CCN(Cc2cccc(C#Cc3cc4ncnc(Nc5ccc(OCc6cccc(F)c6)c(Cl)c5)c4s3)n2)CC1", "note": "[TCMDC-138841]", "% Inhibition": 11.44}, {"smiles": "NC(N)=NN=Cc1c2ccccc2c(Cl)c2c(Cl)cccc12", "note": "[TCMDC-137898]", "% Inhibition": 83.04}, {"smiles": "CO/C(=C\\C=C\\c1cc2cc(Cl)c(Cl)cc2[nH]1)C(=O)NC1CCN(CCOc2ccccc2)CC1", "note": "[TCMDC-139454]", "% Inhibition": 27.46}, {"smiles": "CCN(CC)CCN(Cc1ccc(-c2ccc(Cl)cc2)cc1)C(=O)Cn1cc(CN(C)C)c(=O)nc1SCc1ccc(F)cc1", "note": "[TCMDC-140406]", "% Inhibition": 107.7}, {"smiles": "CN(C)CCCN1C(=O)c2[nH]nc(-c3ccc(Cl)cc3O)c2C1c1ccc(Cl)cc1", "note": "(stereo not drawn) [TCMDC-124910]", "% Inhibition": -62.01}, {"smiles": "CC1CN(Cc2cccc(F)c2)CCN1c1ccc(NC(=O)c2ccc(F)cc2)cc1", "note": "(stereo not drawn) [TCMDC-135017]", "% Inhibition": -0.6551}, {"smiles": "COc1cc(NC(=O)/C=C/c2ccccc2OC(F)(F)F)cc(OCCN2CCN(CCN3CCOCC3)CC2)c1", "note": "[TCMDC-140929]", "% Inhibition": -8.825}, {"smiles": "COCCNCc1ccc(-c2ccccc2CNC2CCN(Cc3ccccc3)CC2)cc1", "note": "[TCMDC-140471]", "% Inhibition": 43.38}, {"smiles": "Cc1ccccc1NC(=O)NC1CCN(CCCCCNC(=O)/C=C/c2ccc(Cl)c(Cl)c2)CC1", "note": "[TCMDC-135701]", "% Inhibition": -65.25}, {"smiles": "O=C(NC1CC1)c1cnc(N2CCCC(c3ccccc3)C2)c(Cl)c1", "note": "(stereo not drawn) [TCMDC-134608]", "% Inhibition": 7.948}, {"smiles": "CCN(CC)CCCC(C)Nc1c2ccccc2nc2ccc3ccccc3c12", "note": "(stereo not drawn) [TCMDC-137518]", "% Inhibition": 45.6}, {"smiles": "CS(=O)(=O)Nc1ccc(-c2ccc3ccnc(N)c3c2)cc1", "note": "[TCMDC-136788]", "% Inhibition": 43.95}, {"smiles": "CCCC(C)Nc1nc(C)cc(NCCC(=O)Nc2ccccc2)n1", "note": "(stereo not drawn) [TCMDC-134763]", "% Inhibition": 23.15}, {"smiles": "Cc1cc(NC(=O)Nc2ccc3ccn(C)c3c2)c2ccccc2n1", "note": "[TCMDC-140057]", "% Inhibition": 10.89}, {"smiles": "COc1ccc(CNc2nccc3ccc(-c4ccc5nccn5c4)cc23)cc1", "note": "[TCMDC-133417]", "% Inhibition": -35.58}, {"smiles": "CC1CCC(C[C@@H](C(=O)N[C@@H](CCC(=O)N2CCCCC2)C(=O)Nc2nccs2)[C@H](C(C)C)N(O)C=O)CC1", "note": "(stereo partly drawn) [TCMDC-138168]", "% Inhibition": -16.64}, {"smiles": "O=S(=O)(c1cccc(Br)c1)N1CCCCC(c2ccc(C(F)(F)F)cc2)=N1", "note": "[TCMDC-134539]", "% Inhibition": -27.96}, {"smiles": "O=C(Nc1ccc(-c2ccc(-c3nc4cc(C(F)(F)F)ccc4[nH]3)s2)cc1)c1c[nH]cn1", "note": "[TCMDC-136933]", "% Inhibition": 1.444}, {"smiles": "N#Cc1ccc(-c2ccc(C(=O)NC3CCN(CCN4CCC(c5cn(CCOC6CCCCO6)c6ccccc56)CC4)CC3)cc2)cc1", "note": "(stereo not drawn) [TCMDC-138855]", "% Inhibition": 104.1}, {"smiles": "CN(C(=O)c1cc2c(-c3cncnc3)cccc2[nH]1)c1ccccc1", "note": "[TCMDC-134637]", "% Inhibition": 36.22}, {"smiles": "c1ccc(Oc2ccc(Nc3ccnc4cc(-c5ccc(CNCCN6CCOCC6)o5)ccc34)cc2)cc1", "note": "[TCMDC-138398]", "% Inhibition": 12.11}, {"smiles": "O=[N+]([O-])c1ccc(C=NO)nc1", "note": "[TCMDC-131967]", "% Inhibition": 114.3}]}]}
